The list is not random: actives were taken first. Their share in the collection is about 7.5%.
FLuc counter: counter-screen for miR-21 project: firefly luciferase inhibitors or activators. P08659. purified FLuc, Km substrates, luminescence inhibition. Potency, µM (titrated, usually from 57.5 µM), without a hit: at the highest dose activity change, negative = inhibition, hits mostly inhibitors. 360,000 compounds, 6.9% hits;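 also: plate controls were vehicle for no effect and reference inhibitor for full effect; nearly all actives have a fitted effect of over 55% in size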
Target sequence (P08659 whole entry, looked up): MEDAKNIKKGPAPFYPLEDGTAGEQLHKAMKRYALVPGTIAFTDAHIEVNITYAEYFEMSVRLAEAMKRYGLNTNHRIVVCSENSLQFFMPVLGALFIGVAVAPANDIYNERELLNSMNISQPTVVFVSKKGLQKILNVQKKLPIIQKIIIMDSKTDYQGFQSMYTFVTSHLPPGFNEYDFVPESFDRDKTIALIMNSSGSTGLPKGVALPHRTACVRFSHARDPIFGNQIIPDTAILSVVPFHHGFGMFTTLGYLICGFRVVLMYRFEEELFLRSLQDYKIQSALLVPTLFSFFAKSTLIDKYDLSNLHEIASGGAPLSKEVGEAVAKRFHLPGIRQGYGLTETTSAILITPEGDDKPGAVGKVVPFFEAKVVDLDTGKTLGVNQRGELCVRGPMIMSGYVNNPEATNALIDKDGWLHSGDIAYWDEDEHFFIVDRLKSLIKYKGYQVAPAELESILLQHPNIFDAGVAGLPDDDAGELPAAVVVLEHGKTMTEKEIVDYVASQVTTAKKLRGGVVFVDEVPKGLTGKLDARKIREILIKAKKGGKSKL
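Purified P. pyralis luciferase, 10 nM final, with Km-level 10 uM D-luciferin and 10 uM ATP in 50 mM Tris acetate pH 7.5, 10 mM Mg acetate, 0.01% Tween-20, 0.05% BSA; 6-point qHTS titration about 60 µM downward; luminescence read.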
SMN2 splice enh: increases expression of the SMN2 splice variant; HEK293 SMN2-luciferase splicing reporter, luminescence, 30-36 h; Potency, µM (highest dose often 46.1 µM), inactives show at the highest dose activity change, positive = activation, usual class: activators; 210,000 compounds, 2.8% hits; AID 1458; also: % of control where 0% means no effect; nearly all actives have a fitted effect of over 55% in size
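HEK293 cells carry an SMN2 minigene-luciferase reporter in which exon 7 inclusion puts luciferase in frame. Cells were seeded at 2000 cells/well, attached for 10-12 hours, then exposed to compounds for 30-36 hours at 37C before ONE-Glo luminescence.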
ELG1 genotoxic: inducers of genotoxicity in HEK293T ELG1-luciferase cells; Potency, µM (series often up to 46 µM), for the others: top-dose activity change, positive = activation, hits mostly activators; AID 504466; 330,000 compounds, 1.3% hits; HEK293T ELG1-luciferase reporter, luminescence, 16 h; also: % of control where 0% means no effect; nearly all actives have a fitted effect of over 60% in size
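Genotoxicity was scored as increased ELG1-luciferase reporter signal, measured by ONE-Glo luminescence (30 min, room temperature). Compound or vehicle exposure of the HEK293T reporter cells lasted 16 hr at 37°C.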
NPC1 promoter act: NPC1 promoter activation; Potency, µM (series often up to 9.22 µM), for the others: at the highest dose activation, hits mostly activators; AID 485313; 320,000 compounds, 2.4% hits; Huh7 NPC1 promoter luciferase reporter, 24 h; also: % of control where 0% means no effect; nearly all actives have a fitted effect of over 60% in size
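Luminescence from an NPC1 promoter-driven luciferase reporter in stably transfected Huh7 cells was measured after 24 h compound treatment at 37 °C, followed by 10 min ambient incubation with luciferase detection reagent.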
Rab9 prom act: activators of Rab9 promoter; Huh7 Rab9 promoter-luciferase reporter, luminescence, 24 h; 320,000 compounds, 2.8% hits; Potency, µM (doses to about 9.22 µM), inactives show top-dose activation, negative = inhibition, actives largely listed as activators; also: % of control where 0% means no effect; nearly all actives have a fitted effect of over 60% in size
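Huh7 reporter line, Rab9 promoter upstream of luciferase. Compound exposure 24 h at 37 °C in reduced-serum medium with 10% FBS. Read-out: luminescence.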
Luc counter: Kinase-Glo luciferase inhibition (counter-screen); Potency, µM (top dose mostly 38.3 µM), without a hit: top-dose activity change, negative = inhibition, most hits filed as inhibitors; AID 1379; 200,000 compounds, 0.28% hits; Kinase-Glo luciferase, ATP luminescence, 8 min; also: % is scaled to controls: 0 for no effect and ±100 for the full control effect; nearly all actives have a fitted effect of over 60% in size
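Inhibition of Kinase-Glo luciferase light generation was assessed at 10 uM ATP in pH 7.2 imidazole buffer, with luminescence measured after eight minutes at ambient temperature.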
Starred values were filed as active, the others as inactive; ? = inconclusive; . = no result given; [ ] = another dose, or the depositor's remark. Calls follow the shape of the dose curve; as a rule, active = well fitted curve in the direction sought with a large enough effect; inconclusive = small, poorly fitted or top-dose-only effect, or another doubt; inactive = no such curve, though single readings can be large; an effect the other way counts as inactive or inconclusive. Potency is read from the fitted curve at half-maximal effect.

SMILES	FLuc counter	SMN2 splice enh	ELG1 genotoxic	NPC1 promoter act	Rab9 prom act	Luc counter
COc1ccc(OCc2cc(C(=O)NC(C)Cn3cncn3)no2)c(Cl)c1 (stereo not drawn)	12µM*	.	?	?	?	.
CCOc1ccc(C(=O)NC(=S)Nc2ccccn2)cc1[N+](=O)[O-]	-6%	-68%	0%	-2%	?	-1%
Cc1ccccc1C(=O)Oc1ccc2ccc(O)cc2c1	6.7µM*	.	5.8µM*	?	-3%	.
O=[N+]([O-])c1ccccc1OCCCOc1cccc2cccnc12	6.7µM*	.	?	?	?	.
CC(C)(C)NC(=O)c1cc(-c2ccc3c(c2)OCO3)nc2ccccc12	17µM*	.	1%	20%	-5%	.
CCCn1nnnc1SCC(=O)N1CCCc2ccccc21	?	-7%	15µM*	-5%	-2%	3%
CCOc1ccc2nc(NC(=O)CN3CCN(CC)CC3)sc2c1	-18%	.	3%	4%	0%	.
Oc1ccc(-c2csc(Nc3ncccn3)n2)cc1	3µM*	25µM*	4.6µM*	2µM*	0.56µM*	-4%
O=C(Nc1nc2ccc(S(=O)(=O)N3CCOCC3)cc2s1)c1cccs1	19µM*	.	3%	27%	28%	.
CCCCC1=CC2=C(OC(C)=O)C(=O)C(C)(OC(=O)c3ccc(Cl)nc3)C(=O)C2=CO1 (stereo not drawn)	.	-10%	.	.	.	0%
CCCC(=O)Nc1ccc2oc(-c3ccc(OC)c(Br)c3)nc2c1	?	15%	?	?	6.3µM*	0%
CCn1nnc2cc(C(=O)Nc3cc(OC)cc(OC)c3)ccc21	17µM*	.	?	13%	24%	.
CC1CCN(S(=O)(=O)CCNC(=O)c2ccc3c(c2)OCO3)CC1	-1%	.	2%	9%	-1%	.
COC(=O)N/N=C/c1ccccc1OCc1ccccc1	-2%	10%	9%	-2%	-5%	-2%
CCCC[C@]12Cc3cc(OC)c(OC)cc3C(O1)C1=C(O2)C(=O)c2ccccc2C1=O	-8%[11.5 µM]	.	.	3%[1.84 µM]	-2%[1.84 µM]	.
COc1ccc(O)c(C(=O)CC(=O)c2ccc(F)cc2)c1	12µM*	2.2µM*	?	0.56µM*	0.71µM*	-2%
CC1=CC(C)=Nc2ccc(C)cc2N1	15µM*	1%	7.1µM*	8%	9%	-2%
Cc1ccc(/C(N)=N/OC(=O)c2ccc3ccccc3c2)cc1	6.7µM*	.	?	?	?	.
Cc1ccc(C)c(N2CC(C(=O)Nc3cc(C)on3)CC2=O)c1 (stereo not drawn)	2%	.	0%	1%	-1%	.
CNC(C)C#Cc1c(-c2cc(OC)c(OC)c(OC)c2)noc1C (stereo not drawn)	0%	.	9%	-4%	-1%	.
CCOc1cc(/C=N/NC(=O)c2ccc(N(C)S(=O)(=O)c3ccccc3)cc2)ccc1OC	2%	.	-11%	2%	1%	.
CC(=O)NN1C(=O)/C(=C/c2ccc(C(C)C)cc2)SC1=S	21µM*	-8%	2%	3%	-2%	0%
COc1cc(NC(=O)COc2ccc(-n3ccnc3)cc2)cc(OC)c1	-7%	-28%	-19%	-10%	-10%	0%
O=C(O)c1ccc(N/N=C/c2ccc(OC(=O)c3ccccc3Cl)cc2)cc1	1.9µM*	-28%	?	?	?	2%
Cc1cc(/C=C2/C(=O)NN(c3ccccc3)C2=O)c(C)n1-c1cccc(O)c1	0.13µM*	-25%	?	1.6µM*	3.5µM*	-21%
SMILES	FLuc counter	SMN2 splice enh	ELG1 genotoxic	NPC1 promoter act	Rab9 prom act	Luc counter
O=C1c2cc(O)c(O)cc2S(=O)(=O)C1c1ccccc1 (stereo not drawn)	-9%	.	3%	0%	0%	.
COC(=O)c1c(C)sc(-c2c(-c3ccc(F)cc3)[nH]c3[nH]c(=O)[nH]c(=O)c23)c1O	-18%	.	.	.	.	.
O=C(Nc1cccc(C(=O)N2CCN(c3ccccc3F)CC2)c1)c1nsc2ccccc12	3µM*	.	.	.	.	.
CC(=C/c1ccco1)/C=N/NC(=O)c1nnn(-c2nonc2N)c1CN(C)C	5%	-10%	0%	-5%	2%	-9%
CC(C)N1C(=O)C(O)(c2c[nH]c3ccccc23)c2ccccc21 (stereo not drawn)	-6%	-17%	.	.	.	.
CSc1cccc(NC(=O)COc2ccccc2)c1	17µM*	5%	4%	11%	1%	-3%
N#C/C(=C\c1ccc(C#N)cc1)C(=O)c1ccccc1	?	.	6%	5%	-2%	.
c1coc(CSc2ncnc3c2oc2ccccc23)c1	19µM*	.	?	8%	27%	.
CCCOc1ccc(CSc2nc3ccccc3[nH]2)cc1	2.1µM*	20%	?	25%	?	-23%
O=C(CCn1c(=O)sc2ccccc21)NCCC1=CCCCC1	-4%	4%	-8%	2%	3%	-4%
Nc1nnc(SCc2cn3cc(Cl)ccc3n2)s1	?	?	?	?	4µM*	-3%
Cc1ncc(CO)c2c1Oc1nc(-c3ccccc3F)nc(SCC(=O)N3CCCCC3)c1C2	-6%	.	.	.	.	.
Cc1cc(N(C)N)nc(NC(=O)NS(=O)(=O)c2ccccc2Cl)n1	4%	.	-1%	-3%	12%	.
C/C(=N\NC(=O)c1ccc(Cl)cc1)c1ccc(N2CCOCC2)cc1	-4%	6%	7%	-2%	1%	0%
O=C(O)c1c(Cl)nc2ccccn12	2%	1%	0%	-5%	8%	2%
Cc1ccc(CN2C(=O)c3ccccc3Sc3ccc(C(=O)NCc4ccco4)cc32)cc1	-9%	.	.	.	.	.
O=C(CCC(=O)c1ccc(Oc2ccccc2)cc1)Nc1ccc(C(=O)O)cc1	19µM*	.	0%	-1%	0%	.
COc1ccc2c(=O)c(C(=O)NCCc3ccccc3)c[nH]c2c1	17µM*	.	11%	?	?	.
CC(C)(C)N1C(=O)c2ccc(C(=O)Nc3nccs3)cc2C1=O	3.4µM*	16%	?	3.5µM*	2.8µM*	-2%
CC(=O)Nc1ccc(C(=O)N/N=C/c2ccccc2OCc2ccccc2)cc1	17µM*	2%	0%	-8%	0%	0%
Cc1ccc(N=C2NC(=O)/C(=C/c3cccn3C)S2)cc1C	?	.	8%	25%	?	.
CC(=O)Nc1ccc(-c2csc(Nc3cc(C)ccn3)n2)cc1	15µM*	-58%	-14%	?	11%	-1%
Cc1nc(CC(=O)Nc2cccc(C)c2C)cs1	-4%	4%	.	.	.	.
CC(=O)c1sc2nc(-c3cccs3)ccc2c1N	7.6µM*	?	12µM*	18%	3.5µM*	-1%
